Data on 39 molecules can be found in PubChem BioAssay (NCI).

About 79,000 compounds went through this panel and 15% of them were active in at least one assay; those are over-represented in the sample as a whole. The source made the active and inactive calls. No stated cut-off is given here; in the data, active means growth inhibition above about 70%; inactive means the rest.

The first assay in a line: NCI Yeast Anticancer Drug Screen. Data for the cln2 rad14 strain (AID 165).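 Further: 0% = growth equal to vehicle treated cultures.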 To be noted: S. cerevisiae cln2 rad14 strain, at 50.0 µM, stronger effect = higher value. An outline of the steps:
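Each compound was tested on cln2 rad14 yeast. Inhibition of growth was calculated against vehicle-exposed controls.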
On to `ClCCN(CCCl)c1ccc(/C=N/N=C2c3ccccc3-c3ccccc32)cc1`, for which the growth inhibition is -2.95% (inactive). With `O[C@H](c1ccccc1)[C@@H](c1ccccc1)N1CCCCC1`, the growth inhibition is -28% (inactive).

With `C/C=C\CC1(C/C=C/C)C(=O)NC(=O)NC1=O`, the growth inhibition is -17.6% (inactive). In the case of `Nc1ccc(Sc2ccc(N)cc2)cc1`, the growth inhibition is -53.1% (inactive). With `COc1ccc2c(c1OC(C)=O)-c1cc(OC(C)=O)cc3c1C(C2)N(C(=O)CN(CCCl)CCCl)CC3` (configuration not stated), the growth inhibition is -13% (inactive). As for `CCCCOP(=O)(Nc1ccc(Cl)cc1)OCCCC`, the growth inhibition was 99.2% (active). For `CC1C(C)(C)P(=O)(Oc2cccc3cccnc23)C1(C)C` (configuration not stated), the growth inhibition is 64.6% (inactive). As to `O=[N+]([O-])c1c(Cl)cc(Cl)c([N+](=O)[O-])c1Cl`, the growth inhibition was 3.9% (inactive). With `COc1ccc2c3c1OC1C(O)C=CC4C(C2)N(N=O)CCC341` (configuration not stated), the growth inhibition is 11.5% (inactive). Regarding `CC(C)C1C=Cc2ccccc21` (configuration not stated), the growth inhibition was -13.1% (inactive). Consider `CCOC(=O)C(C#N)c1ccccc1` (configuration not stated), for which the growth inhibition was 14.1% (inactive). Regarding `C1CN2CCOC2O1`, the growth inhibition is 4.65% (inactive). In the case of `CCC(=O)OC1(c2ccccc2)CCN(CCC(O)c2ccccc2)CC1C` (configuration not stated), the growth inhibition was -34.9% (inactive). Regarding `S=P(Oc1cc(Cl)c(Cl)cc1Cl)(N1CCOCC1)N1CCOCC1`, the growth inhibition was 35% (inactive).

`CC1CCC2C(C)C3C(CC4C5CCC6CC(O)CCC6(C)C5CCC43C)N2C1` (configuration not stated): the growth inhibition is -29.1% (inactive). As to `CCCCCCCCCCC(=O)O`, the growth inhibition is -4.65% (inactive).

As for `Oc1ccccc1C=NCCN=Cc1ccccc1O`, the growth inhibition is -41.2% (inactive). Still for that read-out and setting: as for `C=C1[C@@H](C)[C@H]2[C@H](Cc3ccccc3)NC(=O)[C@]23OC(=O)/C=C/[C@H](O)CCC[C@@H](C)C/C=C/[C@H]3[C@@H]1O`, the figure is 39% (inactive); as for `O=C/C=C/c1ccco1`, 14.2% (inactive). For the molecule `CC(C)c1cc(C(C)C)c(S(=O)(=O)N=[N+]=[N-])c(C(C)C)c1`, the growth inhibition is -8.3% (inactive). Same read-out and setting: as for `N#CC(C#N)=Cc1ccccc1O`, the figure is -5.95% (inactive); as for `CC(C)c1cc2c(cc1O)C1(C)CCCC(C)(C)C1=CC2=O` (configuration not stated), -17% (inactive).

The nature of the next assay: NCI Yeast Anticancer Drug Screen. Data for the bub3 strain (AID 167). To be noted: S. cerevisiae bub3 mutant strain, at 50.0 µM, stronger effect = higher value. The essentials:
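Screening used yeast with an engineered genetic alteration affecting cell cycle control. Compound-exposed cultures were compared with vehicle cultures, and reduced growth was taken as inhibition.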
`COc1cc(/C=N/NC(=O)CN(C)C)cc(OC)c1N(CCCl)CCCl`: the growth inhibition is -2.25% (inactive). With `CCOP(=O)(O)C1CCCC(C)[N-]1.CCOP(=O)(O)C1CCCC(C)[N-]1.[Cu+2]` (configuration not stated), the growth inhibition is 2.9% (inactive). For `NC(Cc1ccc(Cl)cc1)c1nn[nH]n1` (configuration not stated), the growth inhibition is 1.2% (inactive). For the molecule `Cc1cc(C)[c]([Hg][Cl])c(C)c1`, the growth inhibition is 98.7% (active). For `[CH3][Sb]([CH3])([CH3])([I])[I]`, the growth inhibition is -0.2% (inactive). For `C=C1CC2C3CC=C4CC(OC(C)=O)CCC4(C)C3CCC2(C)C1=O` (configuration not stated), the growth inhibition was 15.8% (inactive).

On to `CCCC(C)SP(=S)(SC(C)CCC)SC(C)CCC` (configuration not stated), for which the growth inhibition was 2.85% (inactive). Turning to `CCCC[S][Sn]([CH2]CCC)([CH2]CCC)[S]CCCC`, the growth inhibition was 93.2% (active). Consider `COP1(=S)OCC2CCC[C@@H]2O1` (some centres not stated), for which the growth inhibition is -21.9% (inactive). On to `CCOC(C(=O)O)(c1ccccc1)c1ccccc1`, for which the growth inhibition is 19.5% (inactive). Consider `NC(CP(=O)(O)O)C(=O)O` (configuration not stated), for which the growth inhibition is -32.4% (inactive).

As to `CCC12C=CCN3CCC4(C(=C(C(=O)OC)C1)Nc1ccccc14)[C@H]32` (some centres not stated), the growth inhibition was 7.25% (inactive). On to `N#CCN(CC#N)[N+](=O)[O-]`, for which the growth inhibition is -26.3% (inactive). Same read-out and setting: as for `O=CNC(CSC(c1ccccc1)c1ccccc1)C(=O)O` (configuration not stated), the figure is 20.2% (inactive); as for `O=C(COc1ccccc1Cl)Nc1ccc[n+](Cc2ccc(S(=O)(=O)F)cc2)c1`, -3.15% (inactive); as for `O=C1CCCN1CC#CCN1C[C@@H]2C3CCC(C3)[C@@H]2C1`, 17% (inactive). `CC(=O)OC1CC2(O)C3CCC4CC(O)CCC4(C)C3CCC2(C)C1C1=CC(=O)OC1` (configuration not stated): the growth inhibition was -32.4% (inactive). With `ClCCN(CCCl)c1ccc(/C=N/N=C2c3ccccc3-c3ccccc32)cc1`, the growth inhibition was -18.9% (inactive). On to `O[C@H](c1ccccc1)[C@@H](c1ccccc1)N1CCCCC1`, for which the growth inhibition is 41.9% (inactive). For `C/C=C\CC1(C/C=C/C)C(=O)NC(=O)NC1=O`, the growth inhibition is -8.9% (inactive). Same read-out and setting: as for `Nc1ccc(Sc2ccc(N)cc2)cc1`, the figure is -8.25% (inactive); as for `COc1ccc2c(c1OC(C)=O)-c1cc(OC(C)=O)cc3c1C(C2)N(C(=O)CN(CCCl)CCCl)CC3` (configuration not stated), -0.05% (inactive).

On to `CCCCOP(=O)(Nc1ccc(Cl)cc1)OCCCC`, for which the growth inhibition is 99.4% (active). Consider `CC1C(C)(C)P(=O)(Oc2cccc3cccnc23)C1(C)C` (configuration not stated), for which the growth inhibition was 99% (active). With `O=[N+]([O-])c1c(Cl)cc(Cl)c([N+](=O)[O-])c1Cl`, the growth inhibition was 2.85% (inactive).
